Screens deposited in PubChem BioAssay by National Center for Advancing Translational Sciences (NCATS).
An excerpt weighted towards active compounds, which were near 19% of everything screened.
HT1080 IDH1KD tx – kills HT-1080 cells with IDH1 knockdown. HT-1080 IDH1 knockdown viability, ATP luminescence, 48 h. Potency, µM (titrated, usually from 46.1 µM), hits mostly cytotoxic. 360,000 tested, 2% active. AID 686971
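CellTiter-Glo luminescence after 48 h compound exposure at 37 degrees C of IDH1-knockdown HT-1080 cells in 5% FBS RPMI. %Activity scaled between DMSO wells and cell-free media wells, with curves fitted and assigned curve classes.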
DT40 TDP1 no CPT – qHTS for Inhibitors of human tyrosyl-DNA phosphodiesterase 1 (TDP1): qHTS in cells in absence of CPT. DT40 Tdp1-/- hTDP1 cells, no CPT, ATP luminescence, 48 h. 420,000 tested, 15% active. Potency, µM (titrated, usually from 46.2 µM), most hits filed as inhibitors. AID 686978, 2013; further: nearly all actives have a fitted effect of over 55% in size
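Compound effects on proliferation are scored in DT40 Tdp1-/-;hTDP1 cells in the absence of CPT. ATP levels (CellTiter-Glo luminescence) are recorded after a ≥48 hr, 37 °C incubation.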
KB-3-1 cytotox – kills parental KB-3-1 adenocarcinoma cells. KB-3-1 viability, CellTiter-Glo ATP luminescence, 72 h. Potency, µM (highest dose often 46.1 µM), hits mostly cytotoxic. 400,000 tested, 1.4% active. AID 1347075; further: nearly all actives have a fitted effect of over 60% in size
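KB-3-1 parental drug-naive adenocarcinoma cells in DMEM/10% FBS, incubated 72 h at 37 C with pin-transferred compounds across a concentration series. Viability by CellTiter-Glo luminescence; concentration-response curves fitted after normalization.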
HT1080NT lethal – kills 2HG-producing HT-1080-NT fibrosarcoma cells | AID 686970 | Potency, µM (highest dose often 46.1 µM), hits mostly cytotoxic | 360,000 tested, 1.6% active | HT-1080-NT fibrosarcoma viability, CellTiter-Glo ATP luminescence, 48 h;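 further: NT is the 2HG producing partner of a matched IDH1 knockdown line; nearly all actives have a fitted effect of over 55% in size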
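Toxicity toward the 2HG-producing NT line was scored as %Activity, normalised to DMSO and no-cell wells, from CellTiter-Glo luminescence after 48 hours' treatment.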
TDP1 cell CPT – DT40-hTDP1 cell growth loss with CPT | chicken DT40 Tdp1-/-;hTDP1 cells + 20 nM CPT, ATP luminescence, 48 h | Potency, µM (doses to about 46.2 µM), hits mostly inhibitors | 420,000 tested, 12% active | AID 686979; further: nearly all actives have a fitted effect of over 55% in size
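Chicken DT40 Tdp1-/- cells stably complemented with human TDP1 were seeded at 400 cells/well in medium containing 20 nM camptothecin, exposed to pin-transferred compounds, and grown at 37 °C for at least 48 hr. Viability was read as ATP luminescence.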
KB-V1 cytotox – kills drug-selected multidrug resistant KB-V1 cells | Potency, µM (highest dose often 46.1 µM), hits mostly cytotoxic | KB-V1 MDR cells viability, CellTiter-Glo, 72 h | 400,000 tested, 3.4% active; further: nearly all actives have a fitted effect of over 60% in size
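Cytotoxicity toward P-gp-expressing KB-V1 cells was determined as loss of CellTiter-Glo luminescence after 72 h at 37 degrees C. Compounds were tested in quantitative HTS format across a concentration range, with curves fitted to normalized data.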
Hits are given with their value; n = inactive; u = inconclusive; x = no result given. The call rests on the fitted dose curve; in most records, active means well fitted curve in the direction sought with a large enough effect; inconclusive means small, poorly fitted or top-dose-only effect, or another doubt; inactive means no such curve, though single readings can be large; an effect the other way counts as inactive or inconclusive.

SMILES	HT1080 IDH1KD tx	DT40 TDP1 no CPT	KB-3-1 cytotox	HT1080NT lethal	TDP1 cell CPT	KB-V1 cytotox
CSc1ccccc1NC(=O)C1(C)CCN1C(=O)CCC1CCCC1 (configuration not stated)	n	u	n	n	u	u
Clc1ccc[n+](CCCCC[n+]2cccc(Cl)c2)c1	x	u	n	x	u	n
CCCn1c(COc2cccc(C)c2)nc2ccccc21	x	20.6µM	n	x	u	n
CCOc1ccccc1NC(=O)c1cc(S(=O)(=O)NCc2ccco2)ccc1F	n	n	n	n	15µM	n
N#C/C(=C\c1c[nH]c2ccccc12)C(=O)Nc1ncc(Cc2ccc(Cl)cc2Cl)s1	u	16µM	n	u	u	u
Fc1cccc(CN2CCN3CCCC3C2C2CCCCC2)c1 (configuration not stated)	n	u	n	n	u	n
CN(CC(=O)Nc1ccc(Cl)c(C(F)(F)F)c1)C(=O)c1cnccn1	n	u	n	n	u	n
CCc1ccccc1Nc1nn2c(=O)c3ccc(C(=O)NC(C)C)cc3nc2s1	x	n	n	x	n	n
CC(=O)c1c(C)[nH]c(C(=O)CSc2nnc(-c3ccco3)n2Cc2ccccc2)c1C	n	16µM	n	n	23µM	18µM
COc1cc2c(cc1OC)/C(=C/C(C)=O)OC2	n	n	n	n	n	n
CCN(CC)c1ccc(C(=O)OCC(=O)NC2CCCCC2C)cc1 (configuration not stated)	n	15µM	n	n	21µM	n
O=C(NC(=O)c1cccc(F)c1)Nc1nc(-c2ccc(F)cc2)cc(C(F)(F)F)n1	n	n	n	n	n	n
COC(=O)[C@H](NC(=O)c1cc(-c2ccccc2)sc1N)C(C)C	n	u	n	n	u	n
CN(CC(=O)Nc1ccccc1Cl)S(=O)(=O)c1ccc(C(=O)N2CCOCC2)s1	x	u	n	x	15µM	n
CC1=C(C(=O)N2CCCCCC2)CC(CC(=O)NCc2cccc3ccccc23)C(=O)N1CCC1=CCCCC1 (configuration not stated)	u	u	u	u	u	18µM
CCCCNC(=O)C1c2ccccc2OCC(=O)N1C1CC1 (configuration not stated)	n	n	n	n	n	u
CC(C)c1ccc2oc(-c3ccc(Cl)c(NC(=O)Cc4ccccc4)c3)nc2c1	x	n	n	x	n	n
COc1cc(/C=N/NC(=O)c2cc(-c3c(C)nn(-c4ccccc4)c3C)n[nH]2)ccc1O	n	u	n	n	23µM	n
C/C1=C\CCC2C(/C=C(\C)CC1)OC(=O)C2CN1CCCCC1 (configuration not stated)	21µM	u	n	u	10µM	u
COc1ccc(CC(=O)OCC(=O)NC2CCCC(C)C2C)cc1OC (configuration not stated)	n	n	x	n	n	x
CC1CCC2C(C1)c1sc(=O)[nH]c1SC2(C)C (configuration not stated)	u	u	n	u	u	18µM
COc1ccccc1-c1cc(=O)c2c(O)ccc([N+](=O)[O-])c2o1	n	5.2µM	21µM	n	3.7µM	4.6µM
CC1(C)CC[C@]2(C(=O)O)CC[C@]3(C)C(=CC[C@@H]4[C@@]5(C)CC[C@H](O)C(C)(C)[C@@H]5CC[C@]43C)[C@@H]2C1	n	23µM	n	n	u	n
